Laboratory results from PubChem BioAssay (NCI).
Compounds without any hit were thinned out: in the full panel of roughly 79,000, 15% have a hit. A number with no mark means an inactive call. Activity calls are given as the source filed them. No stated cut-off is given here; in the data, active means growth inhibition above about 70%; inactive means the rest.

Key:
[1] = NCI Yeast Anticancer Drug Screen. Data for the rad50 strain (AID 155);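 further: 0% = growth of vehicle-only cultures of the same strain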; details: S. cerevisiae rad50 strain growth inhibition, active compounds read high
In short: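 Compounds were tested on a yeast strain with an engineered DNA damage repair alteration; the reported value is growth inhibition normalised to vehicle treatment.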

[2] = NCI Yeast Anticancer Drug Screen. Data for the mec2-1 strain (AID 157); details: S. cerevisiae mec2-1 strain, active compounds read high
In short: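 Readout is yeast growth inhibition, normalised to vehicle-treated controls, in the mec2-1 strain exposed to compound.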

[3] = NCI Yeast Anticancer Drug Screen. Data for the sgs1 mgt1 strain (AID 161);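 further: 0% = growth of cultures given vehicle only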; details: S. cerevisiae sgs1 mgt1 strain, active compounds read high
In short: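 Percent growth inhibition was derived by comparing compound-exposed mutant yeast with vehicle-exposed cultures. The strain carries alterations in DNA damage repair.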

[4] = NCI Yeast Anticancer Drug Screen. Data for the cln2 rad14 strain (AID 165);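 further: 0% = growth equal to vehicle treated cultures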; details: S. cerevisiae cln2 rad14 strain, active compounds read high
In short: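 Relative to vehicle controls, growth inhibition of compound-treated cln2 rad14 yeast was recorded.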

[5] = NCI Yeast Anticancer Drug Screen. Data for the bub3 strain (AID 167); details: S. cerevisiae bub3 mutant strain, active compounds read high
In short: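 Growth of a checkpoint-deficient yeast mutant is measured after compound exposure. Values represent inhibition relative to vehicle.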

[6] = NCI Yeast Anticancer Drug Screen. Data for the mlh1 rad18 strain (AID 175); details: S. cerevisiae mlh1 rad18 strain growth inhibition, active compounds read high
In short: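 Test agents were incubated with a yeast strain of defined genotype (DNA damage repair defect). Inhibition of growth was derived by comparison with vehicle-exposed cultures.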

[7] = at 5.0 µM (retest, dose inferred, filed as 0.5)
[8] = at 50.0 µM (retest, dose inferred, filed as 5.0)

Compound `C1C2OC2C2C1C1CC2C2OC12` (stereo not given) has a growth inhibition [1, 7] of 1%, a growth inhibition [1, 8] of -3% and a growth inhibition ([1]; at 50.0 µM) of 7.9%. The growth inhibition [2, 7] was 0%, the growth inhibition [2, 8] was -4% and the growth inhibition ([2]; at 50.0 µM) was -12.8%. For the same compound, the growth inhibition [3, 7] was -3%, the growth inhibition [3, 8] was -15% and the growth inhibition ([3]; at 50.0 µM) was -2.55%. For the same compound, the growth inhibition [4, 7] was 2%, the growth inhibition [4, 8] was 2% and the growth inhibition ([4]; at 50.0 µM) was 19.4%. The growth inhibition [5, 7] was 1%, the growth inhibition [5, 8] was 1% and the growth inhibition ([5]; at 50.0 µM) was -12.9%. The growth inhibition [6, 7] was 1%, the growth inhibition [6, 8] was -1% and the growth inhibition ([6]; at 50.0 µM) was -0.1%.

In the case of `CCOP(=O)(OCC)/C(=C\NC(=S)N=Nc1c(O)[nH]c2ccccc12)C(=O)OC`, the growth inhibition [1, 7] is reported as 29%, the growth inhibition [1, 8] is reported as 81% (active) and the growth inhibition ([1]; at 50.0 µM) is reported as 19.6%. The growth inhibition [2, 7] was 4%, the growth inhibition [2, 8] was 89% (active) and the growth inhibition ([2]; at 50.0 µM) was 11.2%. The growth inhibition [3, 7] was 6%, the growth inhibition [3, 8] was 83% (active) and the growth inhibition ([3]; at 50.0 µM) was 7.85%. The growth inhibition [4, 7] was 2%, the growth inhibition [4, 8] was 67% and the growth inhibition ([4]; at 50.0 µM) was 46.1%. The growth inhibition [5, 7] was -8%, the growth inhibition [5, 8] was 62% and the growth inhibition ([5]; at 50.0 µM) was 13.8%. The growth inhibition [6, 7] was 5%, the growth inhibition [6, 8] was 84% (active) and the growth inhibition ([6]; at 50.0 µM) was 14.6%.

For `Cc1ccccc1[P+](C)(c1ccccc1C)c1ccccc1C`, the growth inhibition [1, 7] was 56%, the growth inhibition [1, 8] was 85% (active) and the growth inhibition ([1]; at 50.0 µM) was 81% (active). For the same compound, the growth inhibition [2, 7] was 18%, the growth inhibition [2, 8] was 78% (active) and the growth inhibition ([2]; at 50.0 µM) was 69.7%. For the same compound, the growth inhibition [3, 7] was 31%, the growth inhibition [3, 8] was 89% (active) and the growth inhibition ([3]; at 50.0 µM) was 82.2% (active). It also gave a growth inhibition [4, 7] of 2%, a growth inhibition [4, 8] of 48% and a growth inhibition ([4]; at 50.0 µM) of 29.1%. The growth inhibition [5, 7] was 27%, the growth inhibition [5, 8] was 85% (active) and the growth inhibition ([5]; at 50.0 µM) was 82.8% (active). The growth inhibition [6, 7] was 34%, the growth inhibition [6, 8] was 84% (active) and the growth inhibition ([6]; at 50.0 µM) was 71.8% (active).

With `CCc1nc(N)nc(N)c1-c1ccc(NCCN)c([N+](=O)[O-])c1` the growth inhibition [1, 7] was -20%, the growth inhibition [1, 8] was -26% and the growth inhibition ([1]; at 50.0 µM) was 98.7% (active). For the same compound, the growth inhibition [2, 7] was -3%, the growth inhibition [2, 8] was 5% and the growth inhibition ([2]; at 50.0 µM) was 98.7% (active). For the same compound, the growth inhibition [3, 7] was -28%, the growth inhibition [3, 8] was -22% and the growth inhibition ([3]; at 50.0 µM) was 98.8% (active). The growth inhibition [4, 7] was -7%, the growth inhibition [4, 8] was -34% and the growth inhibition ([4]; at 50.0 µM) was 98.5% (active). The growth inhibition [5, 7] was 2%, the growth inhibition [5, 8] was -28% and the growth inhibition ([5]; at 50.0 µM) was 98% (active). For the same compound, the growth inhibition [6, 7] was -31%, the growth inhibition [6, 8] was -40% and the growth inhibition ([6]; at 50.0 µM) was 98.9% (active).

With `CCOc1c(N=Nc2ccccc2OC)c(C)nn1C(N)=S` the growth inhibition [1, 7] was 6%, the growth inhibition [1, 8] was 24% and the growth inhibition ([1]; at 50.0 µM) was 8.85%. It also gave a growth inhibition [2, 7] of -10%, a growth inhibition [2, 8] of 21% and a growth inhibition ([2]; at 50.0 µM) of 3.9%. For the same compound, the growth inhibition [3, 7] was -5%, the growth inhibition [3, 8] was 41% and the growth inhibition ([3]; at 50.0 µM) was 9.1%. For the same compound, the growth inhibition [4, 7] was -2%, the growth inhibition [4, 8] was 3% and the growth inhibition ([4]; at 50.0 µM) was -20.6%. The growth inhibition [5, 7] was 1%, the growth inhibition [5, 8] was 14% and the growth inhibition ([5]; at 50.0 µM) was 22.9%. For the same compound, the growth inhibition [6, 7] was -4%, the growth inhibition [6, 8] was 21% and the growth inhibition ([6]; at 50.0 µM) was 29.9%.

In the case of `CCOc1ccc2c(c1)[n+]([O-])c(-c1ccc(Cl)cc1)c(N)[n+]2[O-]`, the growth inhibition [1, 7] is reported as 24%, the growth inhibition [1, 8] is reported as 99% (active) and the growth inhibition ([1]; at 50.0 µM) is reported as 99.2% (active). For the same compound, the growth inhibition [2, 7] was 23%, the growth inhibition [2, 8] was 99% (active) and the growth inhibition ([2]; at 50.0 µM) was 98.2% (active). For the same compound, the growth inhibition [3, 7] was 50%, the growth inhibition [3, 8] was 100% (active) and the growth inhibition ([3]; at 50.0 µM) was 99.3% (active). For the same compound, the growth inhibition [4, 7] was 34%, the growth inhibition [4, 8] was 98% (active) and the growth inhibition ([4]; at 50.0 µM) was 98.8% (active). For the same compound, the growth inhibition [5, 7] was 63%, the growth inhibition [5, 8] was 99% (active) and the growth inhibition ([5]; at 50.0 µM) was 99.2% (active). The growth inhibition [6, 7] was 68%, the growth inhibition [6, 8] was 99% (active) and the growth inhibition ([6]; at 50.0 µM) was 98.8% (active).

For `O=C(Nc1ccc(C(=O)c2ccccc2)cc1)Nc1ccc(Cl)c(Cl)c1`, the growth inhibition [1, 7] was 23%, the growth inhibition [1, 8] was 96% (active) and the growth inhibition ([1]; at 50.0 µM) was 92.5% (active). For the same compound, the growth inhibition [2, 7] was 9%, the growth inhibition [2, 8] was 97% (active) and the growth inhibition ([2]; at 50.0 µM) was 95.2% (active). The growth inhibition [3, 7] was 23%, the growth inhibition [3, 8] was 97% (active) and the growth inhibition ([3]; at 50.0 µM) was 94.8% (active). The growth inhibition [4, 7] was 30%, the growth inhibition [4, 8] was 91% (active) and the growth inhibition ([4]; at 50.0 µM) was 94.5% (active). The growth inhibition [5, 7] was 31%, the growth inhibition [5, 8] was 98% (active) and the growth inhibition ([5]; at 50.0 µM) was 96.1% (active). The growth inhibition [6, 7] was 38%, the growth inhibition [6, 8] was 97% (active) and the growth inhibition ([6]; at 50.0 µM) was 94.7% (active).

`Cn1c(C(C)(C)OC(=O)Oc2ccccc2)cnc1[N+](=O)[O-]` gave a growth inhibition [1, 7] of 0%, a growth inhibition [1, 8] of 51% and a growth inhibition ([1]; at 50.0 µM) of 37.1%. It also gave a growth inhibition [2, 7] of -1%, a growth inhibition [2, 8] of 24% and a growth inhibition ([2]; at 50.0 µM) of 16.8%. It also gave a growth inhibition [3, 7] of 3%, a growth inhibition [3, 8] of 68% and a growth inhibition ([3]; at 50.0 µM) of 65.5%. For the same compound, the growth inhibition [4, 7] was 4%, the growth inhibition [4, 8] was 31% and the growth inhibition ([4]; at 50.0 µM) was 30.4%. It also gave a growth inhibition [5, 7] of 0%, a growth inhibition [5, 8] of 4% and a growth inhibition ([5]; at 50.0 µM) of 1.35%. It also gave a growth inhibition [6, 7] of 9%, a growth inhibition [6, 8] of 54% and a growth inhibition ([6]; at 50.0 µM) of 38.8%.

In the case of `COC(=O)c1[nH]c(=O)c(C#N)c(C(=O)OC)c1C(=O)c1ccc2ccccc2c1`, the growth inhibition [1, 7] is reported as -1%, the growth inhibition [1, 8] is reported as 31% and the growth inhibition ([1]; at 50.0 µM) is reported as 80.8% (active). It also gave a growth inhibition [2, 7] of -2%, a growth inhibition [2, 8] of 20% and a growth inhibition ([2]; at 50.0 µM) of 10.9%. It also gave a growth inhibition [3, 7] of -1%, a growth inhibition [3, 8] of 25% and a growth inhibition ([3]; at 50.0 µM) of 67.6%. It also gave a growth inhibition [4, 7] of 7%, a growth inhibition [4, 8] of 32% and a growth inhibition ([4]; at 50.0 µM) of 20.3%. The growth inhibition [5, 7] was 7%, the growth inhibition [5, 8] was 41% and the growth inhibition ([5]; at 50.0 µM) was 24.6%. The growth inhibition [6, 7] was 12%, the growth inhibition [6, 8] was 44% and the growth inhibition ([6]; at 50.0 µM) was 80.8% (active).

For `CCCCCCCCC1CCNCC1`, the growth inhibition [1, 7] was 39%, the growth inhibition [1, 8] was 28% and the growth inhibition ([1]; at 50.0 µM) was 85.5% (active). For the same compound, the growth inhibition [2, 7] was -6%, the growth inhibition [2, 8] was 47% and the growth inhibition ([2]; at 50.0 µM) was 87.7% (active). For the same compound, the growth inhibition [3, 7] was 26%, the growth inhibition [3, 8] was 71% (active) and the growth inhibition ([3]; at 50.0 µM) was 92.2% (active). For the same compound, the growth inhibition [4, 7] was 33%, the growth inhibition [4, 8] was 38% and the growth inhibition ([4]; at 50.0 µM) was 72.5% (active). For the same compound, the growth inhibition [5, 7] was 36%, the growth inhibition [5, 8] was 62% and the growth inhibition ([5]; at 50.0 µM) was 90.3% (active). For the same compound, the growth inhibition [6, 7] was 20%, the growth inhibition [6, 8] was 23% and the growth inhibition ([6]; at 50.0 µM) was 89.8% (active).
